# Test results published in the supplement of paper PMC7801607.
# Tests used:
# [1] = test system: CHO; test: % viability of CHO cells (MTT); higher = less toxic; conditions: 48 h
# In short: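 CHO cells were seeded at 10^6 cells/well in 200 µL and left overnight to attach. The medium was then replaced with fresh medium containing compound at 2 or 20 µM for 48 h. Survival was read colorimetrically with the tetrazolium (MTT) assay. Percent viability was expressed relative to untreated cells.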
# [2] = test system: HepG2-A16-CD81; test: % inhibition of HepG2 viability (CellTiter-Glo); higher = more toxic; conditions: 5 µM
# [3] = test system: Plasmodium falciparum NF54 stage IV/V gametocytes; test: % inhibition of gametocyte viability (PrestoBlue); higher = more inhibition; conditions: 48 h
# In short: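 Stage IV/V NF54 gametocytes (2% gametocytaemia, 5% haematocrit, 100 µL/well) were exposed to compound at 1 or 5 µM. Incubation was 48 h at 37 °C, stationary and hypoxic, followed by 10 µL PrestoBlue for 2 h. Fluorescence at 612 nm was read on 70 µL of transferred supernatant. Percent inhibition of gametocyte viability was normalised to DMSO and kill controls from a single run.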
# [4] = test system: Plasmodium falciparum NF54 asexual blood stage; test: % inhibition of asexual blood stage proliferation (pLDH); higher = more inhibition; conditions: 72 h
# In short: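 Plasmodium falciparum NF54 ring-stage cultures (1% haematocrit, 2% parasitaemia) were exposed to compound at 2 or 20 µM in 96-well plates. Incubation was 72 h at 37 °C under 4% CO2, 3% O2 and 93% N2. Survival was read colorimetrically at 620 nm with the parasite lactate dehydrogenase assay. Percent inhibition of asexual proliferation was normalised to DMSO and kill controls, and the screen was run on two separate occasions.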
# [5] = test system: Plasmodium falciparum NF54 stage IV/V gametocytes; test: % inhibition of gametocyte viability (ATP bioluminescence); higher = more inhibition; conditions: 24 h
# In short: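 In 96-well plates, compound at 1 or 5 µM was added to 30,000 density-gradient-enriched stage IV/V NF54 gametocytes per well and incubated for 24 h at 37 °C. ATP readout used the Promega BacTiter Glo bioluminescence system. Percent inhibition of gametocyte viability comes from a single run, normalised to control wells.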
# [6] = test system: Plasmodium falciparum NF54 stage IV/V gametocytes; test: % inhibition of gametocyte viability (luciferase reporter); higher = more inhibition; conditions: 48 h
# In short: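 Luminescence from 30 µL lysate combined with 30 µL Promega luciferin substrate was recorded on a GloMax-Multi+ reader using 10 s integration. The lysate came from stage IV/V NF54-Pfs16-GFP-Luc gametocytes (2% gametocytaemia, 2% haematocrit) held with compound at 1 or 5 µM for 48 h at 37 °C under stationary, hypoxic conditions. Percent inhibition was normalised against controls run once.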
# [7] = test system: Plasmodium berghei ANKA liver stage in HepG2-A16-CD81; test: % inhibition of liver stage parasite viability (luciferase); higher = more inhibition; conditions: 5 µM; 48 h
# Method: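 Single-concentration screen of the MMV Pandemic Response Box. P. falciparum NF54 asexual blood stages: pLDH assay, 72 h at 37 °C, 2 and 20 µM, n=2. Stage IV/V gametocytes (NF54): luciferase reporter (NF54-Pfs16-GFP-Luc, 48 h), ATP bioluminescence (24 h) and PrestoBlue (48 h) at 1 and 5 µM, n=1. P. berghei liver stage (luciferase in HepG2-A16-CD81, 48 h post infection) at 5 µM, n=4. All normalised to DMSO and kill controls as % inhibition.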
# 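Throughout, for % inhibition of HepG2 viability (CellTiter-Glo): HepG2-A16-CD81 hepatoma cells plated as in the liver-stage assay but without sporozoites, with DMSO wells as negative and 25 µM puromycin as positive control.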
SMILES,% viability of CHO cells ([1]; 2 µM) [%],% viability of CHO cells ([1]; 20 µM) [%],% inhibition of HepG2 viability [2] [%],% inhibition of gametocyte viability ([3]; 1 µM) [%],% inhibition of gametocyte viability ([3]; 5 µM) [%],% inhibition of asexual blood stage proliferation ([4]; 2 µM) [%],% inhibition of asexual blood stage proliferation ([4]; 20 µM) [%],% inhibition of gametocyte viability ([5]; 1 µM) [%],% inhibition of gametocyte viability ([5]; 5 µM) [%],% inhibition of gametocyte viability ([6]; 1 µM) [%],% inhibition of gametocyte viability ([6]; 5 µM) [%],% inhibition of liver stage parasite viability [7] [%]
Nc1nc2c(ncn2/C=C2/CC2(CO)CO)c(=O)[nH]1,102,5.45,-5.92,10.2,7.42,6.02,5.03,< 0,< 0,< 0,1.19,9.21
OC1O[C@H](CSc2ccc(F)cc2)[C@@H](O)[C@H]1O (some centres not stated),84.4,-2.31,-4.06,< 0,18.7,91.2,90.9,< 0,< 0,< 0,0.415,31.6
CC(C)c1ccc(COc2cccc(-c3cc(S(C)=O)c(C#N)c(=O)[nH]3)c2)cc1 (configuration not stated),91,106,3.83,< 0,28.5,18,56.2,51.9,82.8,< 0,< 0,32.5
CCCC1(C2CC2)c2cc(Cl)ccc2NC(=O)N1C (configuration not stated),60.2,59.9,1.91,< 0,6.87,18,53.6,< 0,< 0,0.472,< 0,-13.9
CC(=O)O[C@H]1C[C@@]2(C)[C@@H](C[C@@H](O)[C@H]3[C@@]4(C)CC[C@@H](O)[C@@H](C)[C@@H]4CC[C@@]32C)/C1=C(\CCC=C(C)C)C(=O)O,108,97.1,-0.207,< 0,2,1.38,9.02,< 0,< 0,< 0,< 0,36.2
NC(=O)[C@@H]1CC[C@@H]2CN1C(=O)N2OS(=O)(=O)O,82.9,117,4.71,< 0,< 0,30.8,16.5,1.17,< 0,< 0,1.87,12.2
Cc1cc(CCCOc2c(C)cc(-c3noc(C(F)(F)F)n3)cc2C)on1,103,125,7.06,6.7,35.6,44.6,65.2,4.65,5.28,10.6,< 0,-23.2
Nc1nc(C(F)(F)F)cc2c1[nH]c(=O)n2Cc1ccccc1,89.2,102,8.47,2.55,20.9,2.26,35,< 0,< 0,18.1,< 0,-12.1
COc1cc(C2C3=C(CC(C)(C)CC3=O)Nc3ccccc3N2C(C)=O)ccc1OCc1ccccc1 (configuration not stated),174,58,3.3,< 0,13.3,-1.82,14.6,3.07,< 0,< 0,< 0,25.5
O=C1CCC(N2C(=O)c3ccccc3C2=O)C(=O)N1 (configuration not stated),129,120,-2.75,< 0,< 0,30.6,69.3,< 0,< 0,0.963,6.01,25.6
CCC[C@@H]1C[C@@H](C(=O)N[C@@H]([C@H]2O[C@H](SC)[C@H](O)[C@@H](O)[C@H]2O)[C@H](C)Cl)N(C)C1,89.5,103,5.96,10.3,24.2,72.9,93.2,< 0,1.18,< 0,< 0,92.2
CCOc1noc2cc(OCCC3CCN(c4ccc(C)nn4)CC3)ccc12,66.5,58,1.58,16.1,23.3,84.1,70.5,6.06,0.657,6.47,5.12,27.3
O=C(CC1Sc2ncnn2C1=O)Nc1ccc(Br)cc1 (configuration not stated),100,102,-3.25,20.1,9.94,24.1,42.2,8.79,43.5,< 0,1.92,20.8
O=c1cc(OCc2ccccc2)ccn1Cc1ccccc1,82.6,98.7,-3.88,14.1,6.4,6.62,51.5,< 0,< 0,< 0,< 0,20.3
CCOc1ccc(/C=N/NC(=O)C2CC2c2ccc(C(C)(C)C)cc2)cc1OCC (configuration not stated),96.4,63.6,-8.74,< 0,1.6,18.7,37.8,< 0,< 0,17.9,< 0,11.3
CSC[C@H]1CN(Cc2c[nH]c3c(N)ncnc23)C[C@@H]1O,68.9,46.2,8.54,< 0,< 0,14.2,8.91,< 0,< 0,< 0,6.79,40.2
O=C(O)/C=C/C=C/c1cccc(Oc2cc(Cl)cc(Cl)c2)c1,97.3,110,-6,< 0,< 0,30.7,41.4,3.95,2.02,9.35,0.936,28.9
CC(C)(C)NC(=O)[C@@H]1CN(Cc2cnc3occc3c2)CCN1C[C@@H](O)C[C@@H](Cc1ccccc1)C(=O)N[C@H]1c2ccccc2C[C@H]1O,99.9,78.9,4.33,30.9,51.4,55.2,55.9,1.91,< 0,2.7,15.5,36

SMILES,% viability of CHO cells ([1]; 2 µM) [%],% viability of CHO cells ([1]; 20 µM) [%],% inhibition of HepG2 viability [2] [%],% inhibition of gametocyte viability ([3]; 1 µM) [%],% inhibition of gametocyte viability ([3]; 5 µM) [%],% inhibition of asexual blood stage proliferation ([4]; 2 µM) [%],% inhibition of asexual blood stage proliferation ([4]; 20 µM) [%],% inhibition of gametocyte viability ([5]; 1 µM) [%],% inhibition of gametocyte viability ([5]; 5 µM) [%],% inhibition of gametocyte viability ([6]; 1 µM) [%],% inhibition of gametocyte viability ([6]; 5 µM) [%],% inhibition of liver stage parasite viability [7] [%]
C[C@@H](NC(=O)c1cccc(-c2c[nH]c(-c3cc4ccccc4cn3)n2)c1)c1ccc(F)cc1,91.9,101,-1.52,9.05,8.49,21.8,72.3,28.5,83.2,0.447,1.09,29.1
Clc1cc(Cl)c2c(c1)CCc1ccccc1C2n1ccnc1 (configuration not stated),100,76.3,26.4,64.7,76.1,94.1,89.5,25.2,75.4,< 0,81.4,53.2
Cc1ccc(NC(=O)c2cc(Cl)ccc2O)cc1,101,-0.714,29.4,< 0,< 0,57.7,98.8,< 0,< 0,5.12,4.7,78.5
COc1ccc2c(c1OC)C(=O)OC2C1c2c(cc3c(c2OC)OCO3)CCN1C (configuration not stated),102,-0.468,3.76,< 0,5.61,42.6,68.3,< 0,< 0,2.79,9.42,19
O=C(NCc1ccccc1Cl)c1cnc2ccccc2n1,106,124,5.29,< 0,< 0,6.58,48.8,< 0,< 0,< 0,< 0,12.6
Cc1ccn2c(C(=O)NCc3ccccc3)c(C)nc2c1,276,53.7,-0.843,3.75,36.6,44.3,74.9,< 0,< 0,2.75,0.0756,20.4
OCCC#Cc1nc(-c2ccc(F)cc2)c(-c2ccncc2)n1CCCc1ccccc1,107,83,5.38,< 0,30.5,15.3,83,1.66,8.02,5.66,32.2,36.6
O=C(O)CSc1cc(NS(=O)(=O)c2cccc3cccnc23)c2ccccc2c1O,95.5,80.9,2.37,< 0,29.3,70.5,81,0.374,< 0,< 0,< 0,35.4
CCCCC(CC)CNC(=N)NC(=N)NCCCCCCNC(=N)NC(=N)NCC(CC)CCCC (configuration not stated),101,124,57.5,44.5,79.2,92.1,87.5,66.4,93.8,98.7,100,74
Nc1nc(O)c(Br)c(-c2ccccc2)n1,89.3,61.8,7.28,< 0,16.6,6.53,33.7,< 0,< 0,1.49,9.71,5.43
COc1ccc2cc3[n+](cc2c1OCCN(CCn1cncn1)Cc1ccc(F)cc1F)CCc1cc2c(cc1-3)OCO2,89.4,74.2,22.1,< 0,< 0,78.3,84.3,< 0,30.9,< 0,10.3,2.84
C/C(=N\NC(=O)C1CC1c1ccccc1)c1ccc(NC(=O)c2ccco2)cc1 (configuration not stated),101,69.1,-5.96,< 0,14.5,18.8,38.7,3.34,< 0,< 0,< 0,13.7
O=C(NC(=O)N1CCCc2ccccc21)c1cccc(Cl)c1,99.8,116,1.03,< 0,< 0,-12.6,10.3,< 0,< 0,< 0,< 0,11.4
COCCn1cnc2c(=O)[nH]c(Nc3ccccc3)nc21,103,63.9,5.25,< 0,0.985,28.3,62.8,7.08,5.85,14.5,5.09,7.54
CN1c2ccc(Cl)cc2N(c2ccccc2)C(=O)c2cn(Cc3ccc(CN4CCOCC4)cc3)nc21,90.9,69.1,-4.81,18.2,30.1,0.489,23.7,0.0957,< 0,15.5,0.583,38.6
CCCCCCCCC(CP(=O)(O)C(C)N)C(=O)O (configuration not stated),97.4,137,-1.01,< 0,< 0,17.8,95.7,< 0,< 0,< 0,10.2,24.3
Cc1cccc(CC(=O)N[C@H]2CCOC2=O)c1,95.4,98.6,5.04,< 0,21.6,35.3,53.6,< 0,< 0,< 0,5.44,4.19
C=CCN(C(=O)OCc1ccc([N+](=O)[O-])cc1)C1CCN(CC[C@](C)(CN(C)S(=O)(=O)c2ccccc2)c2ccccc2)CC1,129,122,-6.75,4.29,13.4,59.7,78.9,< 0,32,2.56,< 0,42.2
